Compounds without any hit were thinned out: in the full panel of roughly 83,000, 20% have a hit.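 The endpoint reported here, percent growth, reads 100 for growth as untreated, 0 for no net growth and -100 for all cells dead.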 A number with no mark means an inactive call. The source made the active and inactive calls. Rule for the calls: active = growth percent below 10; inactive = the rest.

The subject of this experiment is MDA-MB-468 breast. As to the kind of experiment: NCI-60 one-dose screen, 48 h (100 = growth as untreated, 0 = no growth, -100 = all killed). The settings on record: 10 µM unless noted.
As for `Cc1cc(Nc2ccc(F)cc2)nc(N2CCN(c3ccnc4cc(Cl)ccc34)CC2)n1`, the growth was 17.6%.

With `ClC1=C(Cl)C(Cl)=C(Cl)C1=Cc1ccccc1`, the growth was -80.7% (active).

As for `C=CC[P+](c1ccccc1)(c1ccccc1)c1ccccc1`, the growth is 10.9%. The value for `c1coc(CSc2ncnc3nc[nH]c23)c1` was 96%; that for `O=c1[nH]c(=O)n(C2CC(O)C(CO)O2)cc1CO` (stereo not given) was 101%; that for `O=C(/C=C/C=C/c1ccccc1)c1ccco1` was 29.3%. The same measure for `COc1ccc(-c2cc(=O)c3c(OC)c4ccoc4cc3o2)cc1`: 101%; for `O=C1c2cccc(NCCN=Cc3cc([N+](=O)[O-])ccc3O)c2C(=O)c2c(NCCN=Cc3cc([N+](=O)[O-])ccc3O)cccc21`: 43.4%.

As for `COc1ccc(Br)c(C=O)c1`, the growth was 84.5%.

Turning to `N#CC1=C(N2CCOCC2)NC2c3ccccc3Sc3ccccc3N2C1=N` (stereo not given), the growth was 99.9%. The same measure for `C[C@]12CC[C@@H]3c4ccc(O)cc4C[C@@H](O)[C@H]3[C@@H]1CC[C@@H]2O`: 98.1%; for `COc1ccc(C(=O)c2cc3c(N)c(C(=O)Nc4ccc(Cl)cc4)sc3nc2C)cc1`: 76.7%; for `COc1ccccc1/C=C(/C(=O)c1ccccc1)c1ccccc1`: 101%.

For the molecule `CCCCCCCCCCCCNC(=O)[C@H]1CSC(c2ccc(OC)c(F)c2)N1` (stereo not given in full), the growth is -81.4% (active). On to `C#C[C@@]1(O)[C@@H](CO)O[C@@H](n2cc(I)c3c(N)ncnc32)[C@@H]1O`, for which the growth is -37.7% (active).

Turning to `COc1cccc(-c2cc(-c3cccc(Cl)c3)c(C#N)c(=O)[nH]2)c1`, the growth was 70.1%. The value for `COC(=O)C(=[N+]=[N-])C(=O)c1ccc([N+](=O)[O-])o1` was 81.7%; that for `CN(C)CCOc1nc2ccccc2c2c1-c1ccc(Cl)cc1C2=O` was -51.1% (active); that for `COc1c(B(O)O)cccc1-c1nc2ccc3[nH]ncc3c2c2c1CCC2` was 60%.

On to `Cc1ccc(NS(=O)(=O)c2ccc(-c3cnc(C4CC4)o3)cc2)cc1C`, for which the growth was -25.6% (active). Turning to `COc1ccc(-c2nc(SCC(C)C)nc(N/N=C(/C)c3ccc(OC)c(OC)c3)c2C#N)cc1`, the growth was 91.5%. The same measure for `Nc1ccc(C(OC(=O)c2cc3ccccc3c(Cc3c(O)c(C(=O)OC(c4ccc(N)cc4)(c4ccc(N)cc4)c4ccc(N)cc4)cc4ccccc34)c2O)(c2ccc(N)cc2)c2ccc(N)cc2)cc1`: -23% (active). Consider `Cc1nc2c(nnn2-c2ccccc2)c2nc(-c3ccccc3)oc(=O)c12`, for which the growth is 110%. Turning to `c1cc[n+](C2c3ccccc3C([n+]3ccccc3)c3ccccc32)cc1` (stereo not given), the growth is -37.4% (active).

On to `N#Cc1cn(Cc2ccc(Cl)cc2Cl)c(C(=O)c2ccc(Br)cc2)c1N`, for which the growth is 75.5%. As to `CCOc1nc(-c2ccccc2)cc2c(O)c(C(=O)NN)[nH]c(=O)c12`, the growth is 110%.

Take `CN(C)c1ncc(C#Cc2c(F)cccc2F)c2ccccc12`: the growth is -7.26% (active). `O=C(CCCCCCNC(=O)C(O)(O)C(F)(F)F)Nc1ncc(-c2ccccc2)s1`: the growth is -25% (active). Regarding `COc1cccc(C(=O)Nc2cccc(C#Cc3cccc4[nH]nc(N)c34)c2)c1`, the growth is 24.5%. With `COc1cc(/C=C/c2ccccc2)cc(OC)c1`, the growth was 103%. On to `CCCC(=O)NC(c1ccc2c(c1)OC(F)(F)O2)c1cc(C)c2cccnc2c1O` (stereo not given), for which the growth is -14.7% (active). Regarding `Nc1c(C(=O)Nc2ccccn2)sc2nc3c(cc12)C(O)CCC3` (stereo not given), the growth is 15%. Regarding `CCO/C=N/C1=C(C#N)C(c2ccc(Cl)cc2)c2c(c3ccc(C)cc3[nH]c2=O)O1` (stereo not given), the growth is 96.8%.

As to `CS(=O)(=O)OCCN(CCOS(C)(=O)=O)c1ccc(/C=N/Nc2ccc([N+](=O)[O-])cc2[N+](=O)[O-])cc1`, the growth is 87.9%. Regarding `Clc1ccc2c(c1)C[C@H]1C[C@@H](c3cccs3)N2O1`, the growth is 106%. With `Cn1cc(-c2nc(-c3c[nH]c4ncccc34)cs2)c2cc(Cl)ccc21`, the growth was -3.54% (active). The value for `CCOC(=O)c1cc(C(=O)c2ccc(OC)cc2)n2ccc(/C=C/c3cc[n+](CC(=O)c4ccc(OC)cc4)cc3)cc12` was -38.2% (active); that for `Oc1cccnc1CN1CCCC1` was 104%; that for `C=C(C)[C@@H]1CCC[C@]2(C(=O)OC)CC[C@]3(C)[C@@H](CC[C@@H]4[C@@]5(C)CCCNC(C)(C)[C@@H]5CC[C@]43C)[C@@H]12` was 65.3%. As for `COc1ccc(-c2nnc(SCC(=O)Nc3ccc(C(=O)/C=C/c4ccc(Cl)cc4)cc3)n2-c2ccccc2)cc1`, the growth was 97.9%.

Values taken from PubChem BioAssay (NCI).
